Inconclusive results are not listed. The source made the active and inactive calls. Rule for the calls: active = hit-call score of the fitted dose curve at least 0.9, where 1 is the maximum; inconclusive = response in the unintended direction; inactive = score below 0.9.

Read-out in this experiment: alkyl and aryl transferase (GSTA2), GSTA2 (gene 2939)
The experiment can be described thus: CLD_GSTA2_48hr: CellzDirect (CLD) Gene Expression Assay for alkyl and aryl transferase (GSTA2) at 48 hours (AID 2283708).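 Note: active means mRNA induction above DMSO vehicle baseline.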 On the procedure:
CLD_48hr is a cell-based, multiplexed-readout assay that uses hepatocyte, a human liver primary cell, with measurements taken at 48 hours after chemical dosing in a 96-well plate.CLD_GSTA2_48hr is one of 16 assay component(s) measured or calculated from the CLD_48hr assay. It is designed to make measurements of mRNA induction, a form of inducible reporter, as detected with chemiluminescence signals by Quantitative Nuclease Protection Assay (qNPA) technology.Data from the assay component CLD_GSTA2_48hr was analyzed at the endpoint, CLD_GSTA2_48hr, in the positive analysis fitting direction relative to DMSO as the negative control and baseline of activity. Using a type of inducible reporter, gain-of-signal activity can be used to understand changes in the reporter gene as they relate to the gene GSTA2. Furthermore, this assay endpoint can be referred to as a primary readout. To generalize the intended target to other relatable targets, this assay endpoint is annotated to the transferase intended target family, where subfamily is alkyl and aryl transferase.
Human hepatocyte cultures were treated daily for two consecutive days with fresh dosing solutions containing appropriate concentrations of the 320 ToxCast chemicals (chemical identities were blinded to CellzDirect and other ToxCast collaborators), vehicle control (0.2% DMSO), and positive control inducers as summarized in Table 1. […] These replicate data, coupled with internal replicates designed within the blinded ToxCast chemical library, provided additional data to evaluate interindividual differences between hepatocyte preparations and their potential impact on chemical profiles.Cell morphology and integrity were evaluated using phase-contrast microscopy as an indicator of hepatocyte cell health (Tyson & Green, 1987). Cultures for each treatment group (i.e., media, vehicle [0.2% DMSO], positive control inducers [multiple concentrations], and the ToxCast chemicals [multiple concentrations]) were observed and cell morphology was assessed relative to vehicle control cultures at each harvest time point (0, 6, 24, or 48 h). […] Images were evaluated at the conclusion of the study to assess changes in cell integrity and account for the effects of chemical exposure on uncharacteristic changes in concentration-dependent gene expression profiles. The results from these determinations of apparent cytotoxicity were annotated (yes/no) alongside the corresponding qNPA data for reference.At the conclusion of each treatment period, hepatocyte cultures (96-well) were washed with 1 volume of HBSS, lysed by addition of 25 ul ArrayPlate lysis buffer (HTG, Tucson, AZ), and 70 ul/well of Denaturation Oil, denatured by incubation at 95C for 10 min, and frozen at approximately -70C until analysis by nuclease protection assay (qNPA) (Roberts et al., 2007). For qNPA analysis, cell lysates were thawed at 50C for approximately 30 min, qNPA probes were added, and samples were incubated at 95C for 10 min to begin the detection process by denaturing the target RNA, dissociating the duplexes and secondary structure hybridization. At the conclusion of the hybridization period, S1 nuclease reagent was added to each sample to digest all nonprotected nucleotides at 50C for 60-90 min. At the conclusion of the S1 nuclease digestions, all reactions were stopped by transfer of all the samples to fresh plates containing stop solution and incubated at 95C for 15 min to deactivate the enzyme, dissociate the mRNA/ DNA probe heterodimers, and hydrolyze the resulting single stranded mRNA, leaving a stoichiometric amount of single-stranded DNA nuclease protection probe, unmodified in sequence, as the only intact oligonucleotide left in the sample. Neutralization solution was subsequently applied to cooled (room temperature) plates, and samples were transferred to ArrayPlates for overnight incubations at 50Cto allow probes to be captured onto programmed locations on the ArrayPlates. […]
As for `CC1(C)C(C=C(Cl)Cl)C1C(=O)OC(C#N)c1ccc(F)c(Oc2ccccc2)c1` (stereo not given), the outcome was inactive.

As to `CCOc1nc(NC)nc(NC(=O)NS(=O)(=O)c2ccccc2C(=O)OC)n1`, the outcome was inactive. As to `[2H]C1([2H])[n+]2ccccc2-c2cccc[n+]2C1([2H])[2H]`, the compound was classed as inactive. Regarding `CC1(c2ccc(Oc3ccccc3)cc2)OC(=O)N(Nc2ccccc2)C1=O` (stereo not given), the outcome was inactive.

Consider `O=[N+]([O-])/N=C1\NCCN1Cc1ccc(Cl)nc1`, for which the call was inactive. Consider `N#CN`, for which the compound was classed as inactive. For `CC[C@H](C)[C@H]1O[C@]2(C=C[C@@H]1C)C[C@@H]1C[C@@H](C/C=C(\C)[C@@H](O[C@H]3C[C@H](OC)[C@@H](O[C@H]4C[C@H](OC)[C@@H](O)[C@H](C)O4)[C@H](C)O3)[C@@H](C)/C=C/C=C3\CO[C@@H]4[C@H](O)C(C)=C[C@@H](C(=O)O1)[C@]34O)O2` (tested in a mixture with another compound), the result was inactive. For `CCCN(CCOc1c(Cl)cc(Cl)cc1Cl)C(=O)n1ccnc1`, the result was inactive. On the same count and under the same terms, the same measure for `CCC(C)(NC(=O)c1cc(Cl)c(C)c(Cl)c1)C(=O)CCl` (stereo not given): “inactive”; for `N#Cc1c(Cl)c(Cl)c(Cl)c(C#N)c1Cl`: “inactive”.

By AC50 is commonly meant the midpoint of the concentration-response curve, whichever way the signal moves. Turning to `CCOCN(C(=O)CCl)c1c(C)cccc1CC`, the AC50 is 20 µM (active). As to `CCCN(CCC)c1c([N+](=O)[O-])cc(C(F)(F)F)cc1[N+](=O)[O-]`, the compound was classed as inactive.

Regarding `Oc1ccc(Cl)cc1Cc1ccccc1`, the result was inactive. Same read-out and setting: for `C#CCN1C(=O)COc2cc(F)c(N3C(=O)C4=C(CCCC4)C3=O)cc21` the value was “inactive”; for `O=C1c2ccccc2C(=O)N1SC(Cl)(Cl)Cl`, “inactive”; for `CCS(=O)(=O)c1cccnc1S(=O)(=O)NC(=O)Nc1nc(OC)cc(OC)n1`, “inactive”. On the same count and under the same terms, the same measure for `Oc1cc(Cl)ccc1Oc1ccc(Cl)cc1Cl`: “inactive”; for `CC(C)N(C(=O)COc1nnc(C(F)(F)F)s1)c1ccc(F)cc1`: “inactive”; for `ClC1C(Cl)C(Cl)C(Cl)C(Cl)C1Cl` (stereo not given): “inactive”. Consider `O=[N+]([O-])c1c(Cl)c(Cl)c(Cl)c(Cl)c1Cl`, for which the result was inactive. With `Cc1[nH]c(=O)n(C(C)(C)C)c(=O)c1Cl`, the outcome was inactive. As to `COC(=O)c1ccccc1S(=O)(=O)NC(=O)N(C)c1nc(C)nc(OC)n1`, the compound was classed as inactive. On the same count and under the same terms, the same measure for `CC(C)(C)C(O)C(Oc1ccc(Cl)cc1)n1cncn1` (stereo not given): “inactive”; for `COc1cc(OC)nc(NC(=O)NS(=O)(=O)c2cc(NC=O)ccc2C(=O)N(C)C)n1`: “inactive”; for `O=C(Nc1ccccc1)Nc1cnns1`: “inactive”. On to `COP(=O)(OC)OC=C(Cl)Cl`, for which the result was inactive. Turning to `CN1CSC(=S)N(C)C1`, the compound was classed as inactive. For `C[C@H]1[C@H](c2ccc(Cl)cc2)SC(=O)N1C(=O)NC1CCCCC1`, the AC50 is 34.4 µM (active). With `CC(C)OC(=O)Nc1cccc(Cl)c1`, the compound was called inactive. In the case of `COC(=O)c1ccccc1S(=O)(=O)NC(=O)Nc1nc(C)nc(OC)n1`, the compound was classed as inactive. `OCCOc1ccccc1`: the outcome was inactive. On the same count and under the same terms, for `CCN(CC)C(=O)SCc1ccc(Cl)cc1` the value was “inactive”; for `O=C(O)C(F)(F)C(F)(F)C(F)(F)C(F)(F)C(F)(F)C(F)(F)C(F)(F)F`, “inactive”. `COC(=O)c1ccccc1CS(=O)(=O)NC(=O)Nc1nc(OC)cc(OC)n1`: the compound was classed as inactive. The same measure, in the same setting: for `CNC(=O)/C=C(\C)OP(=O)(OC)OC` the value was “inactive”; for `CCC(C)(C)C(=O)OC1=C(c2ccc(Cl)cc2Cl)C(=O)OC12CCCCC2`, “inactive”. As for `CCC(C)Nc1c([N+](=O)[O-])cc(C(C)(C)C)cc1[N+](=O)[O-]` (stereo not given), the AC50 was 4.11 µM (active).

For the compound `CCOC1Oc2ccc(OS(C)(=O)=O)cc2C1(C)C` (stereo not given), the call was inactive.

Take `CC(C)(C)C(O)/C(=C\c1ccc(Cl)cc1Cl)n1cncn1` (stereo not given): the call was inactive. Same read-out and setting: the same measure for `CNC(=O)Oc1cccc(N=CN(C)C)c1`: “inactive”.

(Values after PubChem BioAssay (EPA / NIEHS).)
